Reference: PubChem BioAssay (EPA / NIEHS)
Inconclusive results are not listed. Activity calls are given as the source filed them. The calls were made as follows, unless noted: active = hit-call score of the fitted dose curve at least 0.9, where 1 is the maximum; inconclusive = response in the unintended direction; inactive = score below 0.9.

read-out: not listed separately; assay: CEETOX_H295R_PROG_noMTC: CeeTox H295R High-throughput Steroidogenesis Assay for Progesterone (PROG), maximum tolerated concentration (MTC) filtered results only (AID 2283920; active = hit-call score of the fitted dose curve at least 0.9, where 1 is the maximum; inactive = score below 0.9); conditions: actives raise or lower the signal
In short: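 H295R cells; forskolin 10 uM x 48 h prestim; test cpd 48 h, 0.1% DMSO final; media progesterone via LC-MS/MS; bidirectional fit vs DMSO; no MTT-based MTC filter applied.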

Row | Compound | outcome | AC50
1 | CCCC=C(C=O)CC | inactive | –
2 | N#Cc1ccc(C2CCCc3cncn32)cc1 (stereo not drawn) | inactive | –
3 | COc1ccc(C(=O)/C(Br)=C\C(=O)O)cc1 | – | 8.09 µM (active)
4 | N#Cc1ccc(C(c2ccc(C#N)cc2)n2cncn2)cc1 | inactive | –
5 | CCCCC1C(=O)N(c2ccccc2)N(c2ccccc2)C1=O | – | 38.7 µM (active)
6 | CC(C)c1ccc(O)c(C(C)C)c1 | inactive | –

read-out: not listed separately; assay: CEETOX_H295R_ESTRONE_noMTC: CeeTox H295R High-throughput Steroidogenesis Assay for Estrone, maximum tolerated concentration (MTC) filtered results only (AID 2283921; active = hit-call score of the fitted dose curve at least 0.9, where 1 is the maximum; inactive = score below 0.9); conditions: actives raise or lower the signal
In short: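 H295R cells prestimulated 48 h with 10 uM forskolin, then exposed 48 h to chemical in 0.1% DMSO; medium estrone measured by HPLC-MS/MS after MTBE extraction and dansyl derivatization, fitted bidirectionally versus DMSO without MTT-based MTC filtering.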

Row | Compound | outcome | AC50
7 | CCCC=C(C=O)CC | inactive | –
8 | N#Cc1ccc(C(c2ccc(C#N)cc2)n2cncn2)cc1 | – | 0.0263 µM (active)
9 | CCCCC1C(=O)N(c2ccccc2)N(c2ccccc2)C1=O | inactive | –
10 | CC(C)c1ccc(O)c(C(C)C)c1 | inactive | –

target: PGR (gene 5241) (UniProt P06401); assay: TOX21_PR_BLA_Followup_Antagonist_ratio: Tox21 HEK293 Progesterone Receptor (PR) Antagonism Beta-lactamase Follow-Up Assay, Ratio (AID 2283934); conditions: not given
Sequence (P06401 whole entry, looked up): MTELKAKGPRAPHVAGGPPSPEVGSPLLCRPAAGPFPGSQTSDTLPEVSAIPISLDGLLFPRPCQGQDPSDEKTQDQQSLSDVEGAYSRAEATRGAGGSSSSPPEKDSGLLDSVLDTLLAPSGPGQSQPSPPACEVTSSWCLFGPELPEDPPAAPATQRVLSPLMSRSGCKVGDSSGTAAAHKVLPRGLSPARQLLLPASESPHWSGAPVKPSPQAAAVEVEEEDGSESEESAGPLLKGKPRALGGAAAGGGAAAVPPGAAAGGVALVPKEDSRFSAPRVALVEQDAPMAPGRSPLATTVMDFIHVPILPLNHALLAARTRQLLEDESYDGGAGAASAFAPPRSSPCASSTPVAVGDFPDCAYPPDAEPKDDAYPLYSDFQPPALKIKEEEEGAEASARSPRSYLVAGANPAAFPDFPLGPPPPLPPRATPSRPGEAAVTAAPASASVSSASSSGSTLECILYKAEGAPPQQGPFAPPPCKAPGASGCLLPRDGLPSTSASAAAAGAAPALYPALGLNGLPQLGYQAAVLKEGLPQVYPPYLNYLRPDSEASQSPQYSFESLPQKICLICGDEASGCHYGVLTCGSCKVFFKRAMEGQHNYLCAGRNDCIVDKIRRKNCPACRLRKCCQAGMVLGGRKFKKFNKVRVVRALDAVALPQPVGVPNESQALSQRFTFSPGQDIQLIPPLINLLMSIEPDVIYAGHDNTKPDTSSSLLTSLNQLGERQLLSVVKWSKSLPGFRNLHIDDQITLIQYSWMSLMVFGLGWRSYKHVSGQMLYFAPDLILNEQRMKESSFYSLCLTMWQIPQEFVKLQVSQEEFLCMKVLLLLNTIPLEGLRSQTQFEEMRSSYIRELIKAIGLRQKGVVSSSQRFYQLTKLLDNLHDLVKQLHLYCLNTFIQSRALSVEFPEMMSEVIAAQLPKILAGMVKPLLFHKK
In short: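 HEK293T PR-UAS-bla, 2% CS-FBS; 6 hr plating, then cpd + R5020 (1 nM final), 16 hr 37C/5% CO2. B/G FRET substrate 2 h RT. Ratio ch2/ch1 vs DMSO; CellTiter-Glo viability multiplexed, autofluorescence checked.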

Row | Compound | outcome | AC50
11 | c1ccc2c(c1)[nH]c1ccccc12 | inactive | –
12 | COc1ccc(-c2coc3cc(O)cc(O)c3c2=O)cc1 | – | 29.5 µM (active)
13 | Nc1ccc(C(=O)OCCCOC(=O)c2ccc(N)cc2)cc1 | inactive | –
14 | Oc1ccc(-c2ccccc2)c(Cl)c1 | – | 25.7 µM (active)

tested on: not listed separately; assay: TOX21_PR_BLA_Followup_Agonist_viability: Viability Assessment in the Tox21 HEK293 Progesterone Receptor (PR) Agonism Beta-lactamase Follow-Up Assay (AID 2283935); conditions: not given;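 also: signal loss means lower viability so actives are cytotoxic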
In short: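 HEK293T PR-UAS-bla, 3,000 cells/well, 2% CS-FBS; 6 hr pre-incubation; cpd in DMSO, 16 hr 37C; LiveBLAzer 2 hr RT, then CellTiter-Glo 30 min RT, luminescence. Decrease = lost viability.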

Row | Compound | outcome
15 | c1ccc2c(c1)[nH]c1ccccc12 | inactive
16 | COc1ccc(-c2coc3cc(O)cc(O)c3c2=O)cc1 | inactive
17 | Nc1ccc(C(=O)OCCCOC(=O)c2ccc(N)cc2)cc1 | inactive
18 | Oc1ccc(-c2ccccc2)c(Cl)c1 | inactive

tested on: not listed separately; assay: TOX21_PR_BLA_Followup_Antagonist_viability: Viability Assessment in the Tox21 HEK293 Progesterone Receptor (PR) Antagonism Beta-lactamase Follow-Up Assay (AID 2283936); conditions: not given;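 also: hits lower the luminescence signal meaning cytotoxicity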
In short: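 PR-UAS-bla HEK293T cells (3,000/well, 2% charcoal-stripped FBS) given compound plus R5020 agonist, 16 h at 37C. CellTiter-Glo added after bla read, 30 min at room temperature; luminescence loss indicates cytotoxicity.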

Row | Compound | outcome
19 | c1ccc2c(c1)[nH]c1ccccc12 | inactive
20 | COc1ccc(-c2coc3cc(O)cc(O)c3c2=O)cc1 | inactive
21 | Nc1ccc(C(=O)OCCCOC(=O)c2ccc(N)cc2)cc1 | inactive
22 | Oc1ccc(-c2ccccc2)c(Cl)c1 | inactive

target: PGR (gene 5241) (UniProt P06401); assay: TOX21_PR_LUC_Followup_Antagonist: Tox21 HEK293 Progesterone Receptor (PR) Antagonism Luciferase Follow-Up Assay (AID 2283938); conditions: not given;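 also: curve fitted upward as signal gain over DMSO baseline despite antagonist label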
In short: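 HEK293-PR-A-luc cells were precultured 5 days in medium with 10% charcoal-stripped FBS, seeded 3,000/well, then exposed to compounds in DMSO for 16 h at 37C. Luciferase was read by ONE-Glo luminescence after 30 min at room temperature.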

Row | Compound | outcome | AC50
23 | c1ccc2c(c1)[nH]c1ccccc12 | inactive | –
24 | COc1ccc(-c2coc3cc(O)cc(O)c3c2=O)cc1 | – | 81.7 µM (active)
25 | Nc1ccc(C(=O)OCCCOC(=O)c2ccc(N)cc2)cc1 | inactive | –
26 | Oc1ccc(-c2ccccc2)c(Cl)c1 | – | 29.7 µM (active)

tested on: not listed separately; assay: TOX21_PR_LUC_Followup_Antagonist_viability: Viability Assessment in the Tox21 HEK293 Progesterone Receptor (PR) Antagonism Luciferase Follow-Up Assay (AID 2283940); conditions: not given
In short: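 Multiplexed viability counter-screen: after 5 days in charcoal-stripped-FBS medium, HEK293-PR-A-luc cells are plated, pinned with DMSO-dissolved compounds for 16 h at 37C, and ATP content is quantified luminescently via CellTiter-Glo.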

Row | Compound | outcome
27 | c1ccc2c(c1)[nH]c1ccccc12 | inactive
28 | COc1ccc(-c2coc3cc(O)cc(O)c3c2=O)cc1 | inactive
29 | Oc1ccc(-c2ccccc2)c(Cl)c1 | inactive

tested on: DIO1 (gene 1733); assay: CCTE_GLTED_hDIO1: CCTE's human Deiodinase 1 (DIO1) Inhibition Assay, Great Lakes Toxicology and Ecology Division (GLTED) Lab (AID 2283987); conditions: not given;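 also: isolated human DIO1 enzyme in a cell-free setup rather than cells; enzyme activity read as free iodide liberated from substrate via Sandell-Kolthoff colorimetry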
In short: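 Cell-free human DIO1 enzyme was incubated with test chemical for 3 h, and iodide released from substrate was measured by Sandell-Kolthoff absorbance. Loss of signal versus DMSO baseline indicated inhibition; plates were run in triplicate.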

Row | Compound | AC50
30 | CCCCCCCCCCCCc1ccc(O)cc1 | 31.5 µM (active)
31 | CCCCCCCCCCCCCCCCCCOS(=O)(=O)O | 90.1 µM (active)
32 | O=C(O)c1cc(O)c2ccccc2c1O | 50.1 µM (active)
33 | CCCCC/C=C\C/C=C\CCCCCCCC(=O)O | 19.2 µM (active)
34 | CCCCCCCOC(=O)c1ccc(O)cc1 | 75 µM (active)
35 | O=c1c(O)c(-c2ccc(O)cc2O)oc2cc(O)cc(O)c12 | 9.81 µM (active)

target: Nucleoli Translocation, AR (gene 367) (UniProt P10275); assay: UPITT_HCI_U2OS_AR_TIF2_Nucleoli_Antagonist: University of Pittsburgh U2OS Androgen Receptor-Transcriptional Intermediary Factor 2 (AR-TIF2) Antagonism High Content Imaging Assay for Nucleoli Translocation (AID 2283997); conditions: not given
Sequence (P10275 whole entry, looked up): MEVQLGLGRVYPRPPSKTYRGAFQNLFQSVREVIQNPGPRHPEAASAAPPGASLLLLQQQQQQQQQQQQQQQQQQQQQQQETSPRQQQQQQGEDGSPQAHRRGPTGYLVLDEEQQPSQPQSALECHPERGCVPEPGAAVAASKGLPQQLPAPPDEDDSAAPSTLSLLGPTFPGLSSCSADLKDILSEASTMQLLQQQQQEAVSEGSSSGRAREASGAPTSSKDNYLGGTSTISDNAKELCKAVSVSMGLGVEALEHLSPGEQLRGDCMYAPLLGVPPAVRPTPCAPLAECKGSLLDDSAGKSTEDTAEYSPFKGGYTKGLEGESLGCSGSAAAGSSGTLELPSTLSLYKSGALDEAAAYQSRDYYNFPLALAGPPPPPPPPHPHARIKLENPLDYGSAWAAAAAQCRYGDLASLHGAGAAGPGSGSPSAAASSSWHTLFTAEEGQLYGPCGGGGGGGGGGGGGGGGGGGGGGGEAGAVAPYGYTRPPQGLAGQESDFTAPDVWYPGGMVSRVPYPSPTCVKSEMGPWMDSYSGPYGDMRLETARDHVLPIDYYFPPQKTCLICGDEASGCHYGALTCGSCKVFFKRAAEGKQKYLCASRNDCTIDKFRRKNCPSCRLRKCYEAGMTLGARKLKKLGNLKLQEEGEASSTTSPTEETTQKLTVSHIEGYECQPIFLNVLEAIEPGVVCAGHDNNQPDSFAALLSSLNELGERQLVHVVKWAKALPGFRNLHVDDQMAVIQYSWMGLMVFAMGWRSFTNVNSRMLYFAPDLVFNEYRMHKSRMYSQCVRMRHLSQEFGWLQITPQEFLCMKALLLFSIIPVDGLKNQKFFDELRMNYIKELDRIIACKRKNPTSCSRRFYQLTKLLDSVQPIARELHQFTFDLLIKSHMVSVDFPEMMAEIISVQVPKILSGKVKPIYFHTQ
In short: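 Measured quantity was AR-RFP fluorescence localized to nucleoli in engineered U2OS cells also bearing TIF2-GFP, acquired on automated high-content imagers. Primary testing used 20 uM compound; actives were confirmed in triplicate wells.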

Row | Compound | AC50 | outcome
36 | c1ccc2c(c1)[nH]c1ccccc12 | 8.38 µM (active) | –
37 | COc1ccc(C(=O)c2ccccc2)c(O)c1 | 50 µM (active) | –
38 | CCC(C)c1ccccc1 (stereo not drawn) | – | inactive
